Screens from PubChem BioAssay.
GDH-TPI inh – GDH-TPI coupling enzyme inhibitors, primary screen, artefact control for M. tuberculosis FBA inhibitor project, biochemical, absorbance, full deck; inhibition, % at 4.8 µM; GDH-TPI coupled enzyme counterscreen, NADH absorbance; actives 1.2% (n = 360,000); in the data active = inhibition above about 30%;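 note: 0% = DMSO wells and 100% = wells lacking the enzyme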
BoNT A protease – BoNT/A light chain protease inhibitors, primary screen, biochemical, flow cytometry, MLPCN library; multiplex microsphere protease substrate cleavage; inhibition, % at 10 µM; actives 0.17% (n = 360,000); note: plate controls were buffer without enzyme for full effect and enzyme alone for no effect
BoNT F protease – BoNT/F light chain protease inhibitors, primary screen, biochemical, flow cytometry, MLPCN library. inhibition, % at 10 µM. actives 0.22% (n = 360,000). Botulinum neurotoxin type F light chain protease (Clostridium botulinum). Multiplex microsphere protease cleavage assay. AID 588497, 2011; in the data active = inhibition above about 35%, passing the limit was not always enough; inconclusive = no clear call, values can overlap the other calls; note: plate controls were buffer without enzyme for full effect and enzyme alone for no effect
Bead autofluor – counter-screen for toxin protease inhibitors: compound fluorescence. compound autofluorescence counterscreen, microsphere flow cytometry; hits give high values. actives 3.1% (n = 360,000). fluorescence intensity (concentration not given with the values); in the data active = fluorescence intensity above about 16000; inconclusive = no clear call, values can overlap the other calls
Mtb FBA inh – Mtb FBA enzyme inhibitors, primary screen, biochemical, fluorescence, strain H37Rv; Fructose-bisphosphate aldolase (Mycobacterium tuberculosis (strain ATCC 25618 / H37Rv)), …; purified M. tuberculosis FBA, fluorescence read-out; inhibition, % at 1 µM; actives 2.3% (n = 360,000); AID 588726, 2011; in the data active = inhibition above about 27%;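 note: 0% = vehicle and 100% = reference inhibitor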
Target sequence (P9WQA3 whole entry, looked up): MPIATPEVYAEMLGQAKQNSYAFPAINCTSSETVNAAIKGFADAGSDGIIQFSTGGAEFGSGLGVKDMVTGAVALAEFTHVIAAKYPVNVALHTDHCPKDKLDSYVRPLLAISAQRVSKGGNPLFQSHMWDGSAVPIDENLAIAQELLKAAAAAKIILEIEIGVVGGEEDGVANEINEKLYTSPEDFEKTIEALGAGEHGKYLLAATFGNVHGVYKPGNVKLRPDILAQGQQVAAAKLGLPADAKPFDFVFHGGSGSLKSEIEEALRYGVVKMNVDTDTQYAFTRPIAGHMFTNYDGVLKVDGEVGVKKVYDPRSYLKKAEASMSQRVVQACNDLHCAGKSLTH
Anthrax LF inh2 – Bacillus anthracis LF protease inhibitors, primary screen, biochemical, multiplex microsphere, MLPCN library; Lethal factor (Bacillus anthracis), P15917; multiplex microsphere protease cleavage assay; inhibition, % at 10 µM; actives 0.12% (n = 360,000); note: plate controls were buffer without enzyme for full effect and enzyme alone for no effect
Active calls of the source: *; ? = inconclusive; . = not tested or not shown; + = active, no number. Only some compounds are listed: those with a hit (about 6.6% of all), similar ones and a draw of the others. Cut-off read from the data, not from the text of the source, unless noted: active = inhibition above about 30%; inconclusive = no clear call, values can overlap the other calls; inactive = below that.

SMILES	GDH-TPI inh	BoNT A protease	BoNT F protease	Bead autofluor	Mtb FBA inh	Anthrax LF inh2
Cc1cc(C)n(-c2nncn2/N=C/c2ccccc2F)n1	0	1	-3	3845	0	1
Cc1nn(CCC(=O)NNC(=S)Nc2cccc(Cl)c2)c(C)c1[N+](=O)[O-]	-10	-2	-5	20563*	-2	3
Cc1cc(NCCCN2CCOCC2)n2ncc(-c3ccc(Cl)cc3)c2n1	8	?	-4	23672*	4	-1
NS(=O)(=O)c1ccc(NC(=S)NNC(=O)c2ccc(Br)o2)cc1	33*	-2	-6	6586	1	0
COCCNC(=O)c1ccccc1NC(=O)c1cccc([N+](=O)[O-])c1C	1	0	0	4242	0	1
COC(=O)CC1COc2ccccc2N1C(=O)c1ccc(Cl)cc1 (configuration not stated)	6	-2	-1	23189*	1	-7
CC(=O)c1ccc(N2CCN(C(=S)Nc3ccc(Oc4ccccc4)cc3)CC2)cc1	20	-1	-5	3244	2	-8
COc1ccccc1NC(=O)CN(Cc1ccco1)C(=O)c1cccs1	-3	0	0	23213*	-1	-4
COc1ccc(CCN2CCCn3c2nc2c3c(=O)n(CC(N)=O)c(=O)n2C)cc1OC	3	0	-1	3310	1	7
Cc1ccc(-n2nc3c([n+]2[O-])CCc2c-3no[n+]2[O-])cc1	-10	-2	-2	21683*	-2	1
CC(C)CC(NC(=O)C(NC(=O)OC(C)(C)C)C(C)C)C(N)=O (configuration not stated)	1	0	-1	2189	6	-1
COc1cc(/C=C2/SC(=O)NC2=O)ccc1OCc1ccccc1	43*	.	.	.	-1	.
COc1cccc(N2CC(=O)Nc3c(oc4nc(-c5ccccc5)cc(C)c34)C2=O)c1	35*	1	1	5825	2	1
O=[N+]([O-])c1cc2cccnc2c2ncccc12	-2	.	.	.	1	.
Cc1ccc(-n2nc(C)c3c(C)c(CCC(=O)NCCCOC(C)C)c(C)nc32)cc1	10	-3	-12	2986	25	-1
COCCNC(=O)C(=O)NCC1OCCCN1S(=O)(=O)c1cccs1 (configuration not stated)	4	1	-2	2219	2	2
CCOC(=O)c1sc(=S)n(-c2ccc(Cl)cc2)c1SC	19	0	-1	21737*	-2	-2
COc1cccc(Cn2cnc(-c3ccccc3OC)c2C2CC2)c1	.	0	3	4422	.	-7
Cc1cc(Br)cn2ccnc12	-18	-4	-4	22557*	-4	0
N#C/C(=C\c1c[nH]c2ccccc12)C(=O)NCC1CCCO1 (configuration not stated)	10	0	-8	2040	0	-2
O=S(=O)(N/N=C\C=C\c1ccccc1)c1ccc(Br)cc1	39*	0	-8	2646	-2	-1
COc1ccc(NS(=O)(=O)c2ccc(NC(=S)NC(=O)/C=C/c3ccccc3)cc2)nn1	20	0	-7	8881	1	3
Cc1cc(O)cc(O)c1/C=N/NC(=O)c1ccc2c(c1)OCCO2	44*	0	-9	3682	7	0
Cc1ccc2[nH]c(=O)c(C(c3nnnn3Cc3ccccc3)N3CCc4ccccc43)cc2c1 (configuration not stated)	8	0	-1	10065	1	-12
CCSC1=N/C(=C\c2ccc(C(=O)O)cc2)C(=O)S1	20	1	18	4789	-5	-5
SMILES	GDH-TPI inh	BoNT A protease	BoNT F protease	Bead autofluor	Mtb FBA inh	Anthrax LF inh2
COC(=O)C(C)n1nc(C)n(-c2ccc(C)cc2)c1=O (configuration not stated)	5	2	4	22187*	1	-2
CCCOc1ccc(Oc2nc(-c3ccncc3)nc3ccccc23)cc1	3	0	-10	3009	2	0
CCn1c(CCNC(=O)c2cccs2)nnc1SCC(=O)Nc1cccc(Cl)c1	24	0	-16	6315	0	-2
CC[C@@]1(O)C(=O)OCc2c1cc1n(c2=O)Cc2cc3c(N)cccc3nc2-1	33*	0	-3	2807	5	8
Cc1nc(COC(=O)c2cc(O)c3ccccc3c2O)cs1	4	0	-7	3791	3	-7
C=CCN(c1ccc(C(=O)NCCc2ccccc2)cc1)S(C)(=O)=O	6	1	0	16236*	1	1
